Screening results: PubChem, SRMLSC
An excerpt weighted towards active compounds, which were near 6.3% of everything screened.
NADH coupling = inhibitors of PK/LDH coupling enzymes, profiling panel, artefact control, biochemical, MLSMR library; 0.02% of 65,000 active; IC50, µM (doses to about 10 µM), inactives show at the highest dose inhibition; AID 774, 2007; coupled PK/LDH NADH assays, four targets;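 active means single-dose screening hits from any of four coupled enzyme assays that gave an IC50 when retested across doses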;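 further: the DPM-DC format reads NADH fluorescence rather than 340 nm absorbance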
Spn MK inh = S. pneumoniae MK inhibitors, primary screen, biochemical, PK/LDH-coupled NADH absorbance; mevalonate kinase [Streptococcus pneumoniae D39]; inhibition, % at 10 µM; purified MK, PK/LDH-coupled NADH absorbance 340 nm; 0.48% of 65,000 active;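 active means ranked among the strongest by inhibition in the single 10 µM screen, a fixed top-ranked set picked for dose follow-up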
Autofluor 339 = intrinsic fluorescence of library compounds, ex339/em460 – biochemical, MLSMR library, data from DPM-DC assay, artefact control, profiling panel; compound autofluorescence, ex339/em460 nm, NADH buffer; active compounds read high; 1 = no-compound wells, NADH background; fluorescence fold increase at 10 µM; AID 709, 2007; 5.5% of 65,000 active;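 active means at 10 µM, mean starting fluorescence two-fold or more over control wells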;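 further: signal is the first read of a kinetic run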
Spn PMK inh = S. pneumoniae PMK inhibitors, primary screen, biochemical, mevalonate pathway, pilot trial included; phosphomevalonate kinase (Streptococcus pneumoniae D39); purified PMK, PK/LDH-coupled NADH absorbance 340 nm; inhibition, % at 10 µM; 0.49% of 65,000 active; AID 539, 2006;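 active means top-ranked compounds by inhibition in the single 10 µM screen, taking a fixed number of the strongest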;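 further: 0% = full reaction with DMSO carrier and 100% = background rate without enzyme reaction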
DPM-DC inhibit = S. pneumoniae DPM-DC inhibitors, primary screen, biochemical, PK/LDH-coupled NADH fluorescence. diphosphomevalonate decarboxylase (Streptococcus pneumoniae D39). purified DPM-DC. calls only at 10 µM. 0.49% of 65,000 active. AID 556, 2006;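 active means the 320 compounds with the highest percent inhibition in the single-dose primary screen, excluding strongly autofluorescent ones, cut at about 32% in these data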;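 further: kinetic rate of NADH fluorescence loss reporting ADP formed by the decarboxylase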
A340 absorber = compound light absorbance at 340 nm, profiling panel, artefact control, biochemical, MLSMR library, data from PS, PMK, MK assays. compound absorbance at 340 nm, fold over control. fold change at 10 µM. 65,000 tested, under 10 active. AID 708, 2007;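 active means at 10 µM dose, initial 340 nm absorbance at least 2 fold that of control wells; inactive means change under 2 fold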;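 further: initial absorbance extrapolated from kinetic A340 decline of NADH oxidation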
The depositor's hits bear a star.

Screening O=C(CCCCCN1C(=O)CCC1=O)Nc1ccc2c(c1)OCCO2 returned NADH coupling 3%, Spn MK inh 5, Autofluor 339 1.2, Spn PMK inh 4, DPM-DC inhibit inactive and A340 absorber 1.
Screening CN1CCc2c(C#N)c(N3CCCCC3)nc(N3CCOCC3)c2C1 returned NADH coupling 6%, Spn MK inh 4, Autofluor 339 1.6, Spn PMK inh 1, DPM-DC inhibit inactive and A340 absorber 1.1.
`CCN1CCN(C(=O)Nc2cccc3ccccc23)CC1` gave NADH coupling 2%, Spn MK inh 6, Autofluor 339 1.6, Spn PMK inh 0, DPM-DC inhibit inactive and A340 absorber 1.
`CCCOC(=O)c1ccc(OCC(O)Cn2c(C)nc3ccccc32)cc1` (stereo not given) gave NADH coupling 2%, Spn MK inh 5, Autofluor 339 1, Spn PMK inh 2, DPM-DC inhibit inactive and A340 absorber 1.
Screening Cc1cc(N2CCCCC2)n2ncc(-c3ccccc3)c2n1 returned NADH coupling 7%, Spn MK inh 10, Autofluor 339 2.5*, Spn PMK inh 12, DPM-DC inhibit inactive and A340 absorber 1.
CCNC(=O)c1cc2c(=O)n3cccc(C)c3nc2n1C was read as NADH coupling 9%, Spn MK inh 7, Autofluor 339 5*, Spn PMK inh 10 and A340 absorber 1.1.
`CCS(=O)(=O)N1CCc2cc(OC)c(OC)cc2C1` gave NADH coupling 2%, Spn MK inh 6, Autofluor 339 1.1, Spn PMK inh 0, DPM-DC inhibit inactive and A340 absorber 1.
Cc1ccc2c(c1)c1cccc3c1n2CCN3CCC(N)=O was read as NADH coupling 11%, Spn MK inh 7, Autofluor 339 2.2*, Spn PMK inh 14 and A340 absorber 1.1.
`COC(=O)c1[nH]c2cccc(OC)c2c1NC(=O)CN1CC2(C)CC1CC(C)(C)C2` (stereo not given) gave NADH coupling 6%, Spn MK inh 1, Autofluor 339 2*, Spn PMK inh 4, DPM-DC inhibit inactive and A340 absorber 1.
Screening O=C(Nc1ccc(NC(=O)C2CCCN2C(=O)OCc2ccccc2)cc1)c1ccco1 (stereo not given) returned NADH coupling 4%, Spn MK inh 2, Autofluor 339 1.1, Spn PMK inh 10, DPM-DC inhibit inactive and A340 absorber 1.
Cc1c(NC(=O)c2ccc3c(c2)OCO3)cccc1-c1nc2ccccc2o1 was read as NADH coupling 5%, Spn MK inh 4, Autofluor 339 1.1, Spn PMK inh 11, DPM-DC inhibit inactive and A340 absorber 0.99.
`COc1ccc(S(=O)(=O)N(Cc2ccc(OC)c(OC)c2)Cc2ccco2)cc1` gave NADH coupling 4%, Spn MK inh 0, Autofluor 339 1.1, Spn PMK inh 13, DPM-DC inhibit inactive and A340 absorber 1.
Screening COc1ccc(NS(=O)(=O)c2ccc3c(c2)Cc2ccccc2-3)cn1 returned NADH coupling 0%, Spn MK inh 1, Autofluor 339 1.1, Spn PMK inh 0, DPM-DC inhibit inactive and A340 absorber 1.
CCCCn1c(=O)[nH]c(=O)c2c1nc(-c1ccc(C#N)cc1)n2C1CCCC1 was read as NADH coupling 9%, Spn MK inh 0, Autofluor 339 5.2*, Spn PMK inh 17 and A340 absorber 1.
CCOC(=O)c1ccc(NC(=O)CSC2=NC(=O)C(CC)C(=O)N2)cc1 (stereo not given) was read as NADH coupling 3%, Spn MK inh 0, Autofluor 339 1, Spn PMK inh 11, DPM-DC inhibit inactive and A340 absorber 0.97.
For N#Cc1c(NCCO)nc(NCc2ccccc2)c2c1CCN(Cc1ccccc1)C2 the results were NADH coupling 19%, Spn MK inh 3, Autofluor 339 2.2*, Spn PMK inh 18, DPM-DC inhibit active and A340 absorber 1.
`COc1ccc(-c2csc(N(CC3CCCO3)C(=O)c3ccco3)n2)cc1` (stereo not given) gave NADH coupling 5%, Spn MK inh 12, Autofluor 339 2.7*, Spn PMK inh 3, DPM-DC inhibit inactive and A340 absorber 1.1.
Screening Cc1[nH]nc2c1C(c1cccc(O)c1)C1=C(CC(C)(C)CC1=O)N2 (stereo not given) returned NADH coupling 5%, Spn MK inh 1, Autofluor 339 5*, Spn PMK inh 9 and A340 absorber 1.1.
COc1cc(OC)nc(NC(=O)NS(=O)(=O)c2ccc(OC(F)(F)F)cc2)n1 was read as NADH coupling 12%, Spn MK inh 0, Autofluor 339 1.1, Spn PMK inh 25*, DPM-DC inhibit inactive and A340 absorber 0.99.
O=C(O)c1cc2c(s1)-c1ccccc1OC2 was read as NADH coupling 6%, Spn MK inh 9, Autofluor 339 2.2*, Spn PMK inh 3 and A340 absorber 1.2.
`Oc1oc(-c2ccco2)nc1C=Nc1cccc(Cl)c1` gave NADH coupling 4%, Spn MK inh 0, Autofluor 339 1, Spn PMK inh 5, DPM-DC inhibit inactive and A340 absorber 1.1.
For CC1(C)Cc2c(C#N)c(SCc3ccccc3)nc(N3CCOCC3)c2CO1 the results were NADH coupling 3%, Spn MK inh 5, Autofluor 339 1.1, Spn PMK inh 2, DPM-DC inhibit inactive and A340 absorber 1.1.
`CCN1CCN(CC(=O)Nc2ccc(Cl)c(Cl)c2)C(=O)C1=O` gave NADH coupling 4%, Spn MK inh 1, Autofluor 339 1.2, Spn PMK inh 9, DPM-DC inhibit inactive and A340 absorber 1.1.
`CCOc1ccc2nc(SCC(=O)N3CCCCCC3)c(C#N)cc2c1` gave NADH coupling 4%, Spn MK inh 6, Autofluor 339 1.2, Spn PMK inh 9, DPM-DC inhibit inactive and A340 absorber 0.97.
Screening O=C(Cc1cn2ccsc2n1)OCc1ccccc1 returned NADH coupling 7%, Spn MK inh 8, Autofluor 339 1, Spn PMK inh 13, DPM-DC inhibit inactive and A340 absorber 0.98.
`COC(=O)c1sc2nc(-c3ccco3)ccc2c1N` gave NADH coupling 24%, Spn MK inh 18, Autofluor 339 2.9*, Spn PMK inh 0, DPM-DC inhibit active and A340 absorber 1.2.
